Assay results reported in PubChem BioAssay AID1159580 (chemical genetic matrix, 2015).
Hit rate of the full screen: of about 5,500 compounds, about 2,000 (36%) were called active. Inconclusive results (about 18%) are left out. No stated cut-off is given here; in the data, active means normalized growth mostly below about 0.91 (no sharp cut-off); inconclusive means no clear call, values can overlap the other calls; inactive means mostly above about 0.92. This is one part of the list.

Test: chemical genetic growth profiling, strain panel (AID 1159580);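 further: tested at 20 µM; growth read once vehicle control cultures reached saturation at 30 °C; 1 = growth at the plate median or of vehicle wells; lower values mean less growth of the strain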
Details: S. cerevisiae deletion strains, growth OD

Measured: normalized growth

CCC1(C2=NCCN2)Cc2ccccc2O1 (stereo not given)
inactive: locus YAL021C, strain ccr4, active compounds read low 0.996 | locus YAL026C, strain drs2, active compounds read low 1.01 | locus YAL030W, strain snc1, active compounds read low 1.01 | locus YAL040C, strain CLN3, active compounds read low 1.07 | locus YBL061C, strain skt5, active compounds read low 1 | locus YBR009C, strain hhf1, active compounds read low 1.01 | locus YBR023C, strain chs3, active compounds read low 1.01 | locus YBR171W, strain sec66, active compounds read low 1.02 | locus YBR231C, strain swc5, active compounds read low 0.998 | locus YBR279W, strain paf1, active compounds read low 1.01 | locus YCL011C, strain gbp2, active compounds read low 1.02 | locus YCL016C, strain dcc1, active compounds read low 1 | locus YCL061C, strain MRC1 (second series), active compounds read low 1.01 | locus YCL061C, strain MRC1, active compounds read low 1 | locus YCL069W, strain vba3, active compounds read low 1.01 | locus YCR088W, strain abp1, active compounds read low 1.02 | locus YDL005C, strain med2, active compounds read low 1 | locus YDL040C, strain nat1, active compounds read low 1.01 | locus YDR001C, strain nth1, active compounds read low 1.01 | locus YDR069C, strain doa4, active compounds read low 1 | locus YDR137W, strain rgp1, active compounds read low 1.01 | locus YDR159W, strain sac3, active compounds read low 0.991 | locus YDR195W, strain ref2 0.967 | locus YDR297W, strain sur2, active compounds read low 1 | locus YDR334W, strain swr1, active compounds read low 1.01 | locus YDR335W, strain msn5, active compounds read low 1.01 | locus YDR363W, strain ESC2, active compounds read low 1.03 | locus YDR392W, strain spt3, active compounds read low 0.818 | locus YEL003W, strain gim4, active compounds read low 1.01 | locus YEL037C, strain rad23, active compounds read low 1.01 | locus YEL061C, strain CIN8 (second series), active compounds read low 1.01 | locus YER002W, strain NOP16, active compounds read low 1.01 | locus YER015W, strain faa2, active compounds read low 1 | locus YER016W, strain bim1, active compounds read low 1.01 | locus YER111C, strain swi4, active compounds read low 1.01 | locus YER155C, strain BEM2 (second series), active compounds read low 0.973 | locus YFR010W, strain ubp6, active compounds read low 1.01 | locus YGL167C, strain pmr1, active compounds read low 1 | locus YGL173C, strain kem1, active compounds read low 1.01 | locus YGL227W, strain vid30, active compounds read low 1.01 | locus YGL240W, strain doc1, active compounds read low 0.989 | locus YGL253W, strain hxk2, active compounds read low 1.02 | locus YHR013C, strain ard1, active compounds read low 0.964 | locus YHR027C, strain rpn1, active compounds read low 1.01 | locus YHR142W, strain chs7, active compounds read low 1.02 | locus YJL092W, strain hpr5, active compounds read low 1.01 | locus YJL095W, strain BCK1 (second series), active compounds read low 1.01 | locus YJL115W, strain asf1, active compounds read low 1 | locus YJL129C, strain trk1, active compounds read low 0.996 | locus YJL154C, strain vps35, active compounds read low 1.01 | locus YJL164C, strain tpk1, active compounds read low 0.995 | locus YJL166W, strain qcr8, active compounds read low 1 | locus YJL187C, strain SWE1, active compounds read low 1.01 | locus YKL160W, strain elf1, active compounds read low 0.99 | locus YKR026C, strain gcn3, active compounds read low 1.02 | locus YKR091W, strain srl3, active compounds read low 1 | locus YLL001W, strain dnm1, active compounds read low 1.01 | locus YLL026W, active compounds read low 1 | locus YLL041C, strain sdh2, active compounds read low 1.01 | locus YLR027C, strain aat2, active compounds read low 1.01 | locus YLR221C, strain rsa3, active compounds read low 1.01 | locus YLR258W, strain gsy2, active compounds read low 1 | locus YLR262C, strain YPT6 (second series), active compounds read low 0.995 | locus YLR320W, strain mms22, active compounds read low 1 | locus YLR342W, strain FKS1, active compounds read low 1 | locus YLR357W, strain rsc2, active compounds read low 1.01 | locus YLR370C, strain arc18, active compounds read low 1.01 | locus YLR384C, strain iki3, active compounds read low 1.01 | locus YML120C, strain ndi1, active compounds read low 1.01 | locus YMR058W, strain fet3, active compounds read low 1.01 | locus YMR125W, strain sto1, active compounds read low 1.01 | locus YMR129W, active compounds read low 1 | locus YMR205C, strain PFK2, active compounds read low 1 | locus YMR231W, strain pep5, active compounds read low 1 | locus YMR263W, strain SAP30, active compounds read low 1.01 | locus YMR307W, strain GAS1, active compounds read low 1.03 | locus YNL071W, strain lat1, active compounds read low 1.01 | locus YNL153C, strain GIM3, active compounds read low 0.99 | locus YNL175C, strain NOP13, active compounds read low 1.01 | locus YNL197C, strain WHI3, active compounds read low 1.01 | locus YNL209W, strain ssb2, active compounds read low 1 | locus YNL224C, strain SQS1, active compounds read low 1.01 | locus YNL248C, strain rpa49, active compounds read low 1 | locus YNL322C, strain KRE1 (second series), active compounds read low 1 | locus YNL322C, strain KRE1, active compounds read low 1.01 | locus YNR049C, strain mso1, active compounds read low 1.01 | locus YOR001W, strain rrp6, active compounds read low 1 | locus YOR070C, strain gyp1, active compounds read low 1.01 | locus YOR080W, strain dia2, active compounds read low 0.994 | locus YOR083W, strain WHI5 (second series), active compounds read low 1 | locus YOR083W, strain WHI5, active compounds read low 0.994 | locus YOR106W, strain vam3, active compounds read low 1.01 | locus YOR265W, strain rbl2, active compounds read low 1.01 | locus YOR270C, strain vph1, active compounds read low 1.03 | locus YOR290C, strain snf2, active compounds read low 0.965 | locus YPL051W, strain arl3, active compounds read low 1 | locus YPL078C, strain atp4, active compounds read low 1 | locus YPL106C, strain sse1, active compounds read low 0.984 | locus YPL240C, strain hsp82, active compounds read low 0.991 | locus YPL241C, strain CIN2, active compounds read low 1.01
